The assay has as its system PXR:RXRa (NR concentration 270 nM, RXRa partner concentration 90 nM). Put plainly: PBM binding z-score (relative to random genomic background probes); higher = stronger binding; sequences stand for … in GC…GCGATTGACAGCGTAGAATGAAGG
In outline:
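Scanned fluorescence from custom Agilent 4×180K protein-binding microarrays was regression-normalized. Binding z-scores use random background probes as reference. Ligand-free nuclear receptor dimers were incubated on the arrays for 1 h and detected with antibodies against each partner (one per run).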
CCCACTGGGGCATAAGGTTACCATAAGCCAGCCC came in with a PBM binding z-score of 0.0928.

As to GCTTACGGGTCAAACGTTATAGCATGAATAGAAT, the PBM binding z-score was 3.37. With TCTCGGATGACACGAAGGTCAGAGCTTTCCAGAG, the PBM binding z-score came out at 1.62. Consider ATCTCTAGGTAAAATTTCAGTGAATCCCGAGGAT, for which the PBM binding z-score is -0.0385. With CATACAGGGTCAGCTAGGCGAGAGTAGGGACGGC, the PBM binding z-score was 1.83.

GAAACGAGGGCAAGTTGATAGCAGAGTTTGATGG returned a PBM binding z-score of 0.91. On to GCATATAGGTAATACAAGGTGAAAATCCGATTGT, for which the PBM binding z-score turned out to be 0.273. CCTAGTTGGTCAGGAGGTCAGACACCGGATATGA: the PBM binding z-score is 2.7.

For CCTTACGGCTCACGAGGTTATAGCACGACGAGCG, the PBM binding z-score is 0.289. In turn, CCTCGGAGGAGAACAGGAGGTCAGAGCTGCCAGA gave a PBM binding z-score of 1.87. As to TAGCCTTGGTCATGCGGGCCAGTATAGTGTCGGC, the PBM binding z-score is -0.758. In the case of AGAATGAGTTTACCAAAGATCAGGGAAACGCTTG, the PBM binding z-score worked out at 0.296.

As for ACTCGGAGGACAAAGGTCTGAGCTACGCCAGTGA, the PBM binding z-score is -0.428. Sequence TTACCAAGGGGAAAGGTCGTTGATGCACGCCTTG showed a PBM binding z-score of 2.44. As for CCTACTGGGCCACGAATGGTCATTGATTCAGTGA, the PBM binding z-score was -0.684. As for CGTCAAAGTTCAACTAAGGAAACGTAAAGCACGC, the figure is 4.87; as for TCTTGTAGATCAAGGAGGTTAAGAAAGCCTGAGT, 0.734. As for AATACAGGGTCACTAGGACAGAGTAGGTACGAAT, the figure is 3.17. The value for GTTCGGAGGACAAGGTCAGAGCTTTGTCCGTAGA was 1.67; that for TGAATGAGGTTAAAGATCAGGTAACGTGGCGTCG was 2.19. On to AATACAGGGTCACTAGGCCAGATTAGGTACGAAT, for which the PBM binding z-score came to 3.32. On to GCAGACAGGTGTAACGCAGGTAACTCAGGGTGGC, for which the PBM binding z-score is -0.578. The value for CTACCAAGGTGAACAAGGTCGCTGATTACTATTC was 1.7; that for CTTAGCAGGCCAGGGTCACTCAAGCATTTCGCTT was 2.67.

As for CCTACTGAGCCATTCAGAGGTCATTGATCATATG, the PBM binding z-score is 4.96. GGAAAGAGGGCAAGTTGATAGCAGAGTTTGATGG: the PBM binding z-score is 1.29. As for ATCTCTAGGTAACAAGTTCAGTGGAAGAGAGGAC, the figure is 1.66; as for TCTCGGCGGACACGAAAGGTCAGAGCTCGACATC, 3.15.

For the sequence CCTTACTGGTCACTGACAGGTTATAGCATTTGGA, the PBM binding z-score was 0.611. In turn, CGACCAAGGTCAGCAGGTCAGTGAAAGCGACGTG yielded a PBM binding z-score of 3.18. Turning to TCTTGTAGATCAACAGAGGTTAAGAAAGTGCGCT, the PBM binding z-score worked out at 3.06. As for CCTAGTTGGTCAAGGTCACACTCGCTATAGGTAC, the figure is 3.95; as for CAAACTAGGTCAAGAGATCAAAGTCCGCTTCCCG, 1.51; as for CTACTAAGGTGAACAAGGTCGTTGATTACTATTC, 3.22. In the case of CGTCCAAGGTCAAGGCCAGTGAAAGAGACTCGAA, the PBM binding z-score turned out to be 3.44.

ATCTCTGGGTAAGACTCAGTTCAGTGAAGAACGC registered a PBM binding z-score of 1.16.

In the case of GCTAGTTGGTCAGTAAAAGGACACACACCGGTCG, the PBM binding z-score was -0.134.

With CCGACTGGGCCAAAAAGGTCATTGATGCCGATAA, the PBM binding z-score was found to be 4.5.

Sequence TAGCCTAGGTCATTCAGGGGCCAGGATAGAAAGC yielded a PBM binding z-score of 2.26. Regarding GCGACTGGGGCAGCAGCAGGTTACCATAACTTAA, the PBM binding z-score is -0.502.
